# Rows were chosen to be rich in hits. Some 1.9% of all compounds tested hit in one or more screens of this group.
# IL2 activator = qHTS of IL-2 Activators | IL-2 activation reporter assay, cell-based qHTS; stimulated with anti-CD3/CD4/CD28 beads; in transgenic mouse T cells | activation, % (series mostly up to about 46 µM) | actives 0.065% (n = 360,000) | AID 652025, 2013; in the data active means activation above about 50%; inconclusive means mostly about 30% to 49%; further: 0% is about no effect
#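 Readout: EGFP and DsRed signals by fluorescent plate cytometry. Unstimulated transgenic mouse T cells received compound 60 min before antibody-bead stimulation, then incubated 18 h at 37 degrees C.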
# Integrin act MD = qHTS for Activators of Integrin-Mediated Alleviation for Muscular Dystrophy; alpha7betagal myoblasts, beta-gal FDG fluorescence, 48 h; Potency, µM (titrated, usually from 38.3 µM), for the others: at the top dose activation, actives largely listed as activators; actives 0.064% (n = 350,000);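 further: potency means the concentration at half of the fitted maximal effect; 100% = response of the positive control SU9516; nearly all actives have a fitted effect of over 60% in size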
#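 Alpha7betagal+/- myoblasts (passage 13) were plated 16-24 hr, then exposed to compounds (1:260 dilution of DMSO stock) for 48 hours at 37C. After MPER lysis, β-galactosidase reporter activity was read as FDG fluorescence (ex 480/em 540) after 30 minutes.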
# ClpP mod = qHTS Assay for Activators of ClpP; ATP-dependent Clp protease proteolytic subunit (Bacillus subtilis (strain 168)), P80244; purified B. subtilis ClpP, FRET peptide cleavage, 20 min; actives 1.9% (n = 340,000); AID 651965, 2013; Potency, µM (titrated, usually from 57.5 µM), for the others: at the top dose activity change, negative = active; active means well fitted falling curve with a large enough effect; inconclusive means small, poorly fitted or top-dose-only effect; inactive means no such curve, though single readings can be large or run the other way; further: potency means the concentration at half of the fitted maximal effect; the source files actives as falling curves though it sought activators and does not explain the sign; nearly all actives have a fitted effect of over 65% in size
#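 Buffer: 100 mM Tris/HCl pH8, 100 mM KCl, 0.05% low protease BSA, 2.5% glycerol, 0.01% Tween-20. ClpP 10 microg/mL final; 20 min RT; delta FRET normalized to ADEP and DMSO controls.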
# Pin1 inh = qHTS Assay to Find Inhibitors of Pin1; Peptidyl-prolyl cis-trans isomerase NIMA-interacting 1 (Homo sapiens), Q13526; Pin1 FP peptide displacement, HiFluor488, 10 min; Potency, µM (series often up to 115 µM), for the others: at the highest dose activity, negative = inhibition, actives largely listed as inhibitors; actives 0.009% (n = 390,000); active means well fitted inhibition curve with a large enough effect in the polarisation, with a control signal flat, not every such curve was filed as active; inconclusive means small, poorly fitted or top-dose-only effect, or effect the other way, or a change in a side signal; inactive means no such curve, though single readings can be large or run the other way; the % refers to the polarisation; further: potency means the concentration at half of the fitted maximal effect; on the % scale 0 is the no-effect control and ±100 the full control effect
# Target sequence (Q13526 whole entry, looked up): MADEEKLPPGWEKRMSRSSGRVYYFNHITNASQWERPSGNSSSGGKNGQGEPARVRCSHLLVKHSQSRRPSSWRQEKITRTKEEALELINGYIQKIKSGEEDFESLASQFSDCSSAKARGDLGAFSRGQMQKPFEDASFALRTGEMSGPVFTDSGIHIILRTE
# USP2a inh = qHTS Assay for Inhibitors of Ubiquitin-specific Protease USP2a Using CHOP2 as the Reporter | Ubiquitin carboxyl-terminal hydrolase 2 (Homo sapiens), O75604 | USP2 core, Ub-CHOP2 coupled fluorogenic reporter, 485/531 | Potency, µM (highest dose often 38.3 µM), for inactives: at the top dose activity change, negative = inhibition, usual class: inhibitors | actives 0.01% (n = 330,000) | AID 463254, 2010;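 further: potency means the concentration at half of the fitted maximal effect; plate controls were DMSO wells for no effect and full inhibition by NEM control for full effect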
#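 Deubiquitinase activity read as fluorescence (485/531 nm) after Ub-CHOP2 cleavage activates the enterokinase reporter on its substrate; USP2 core 10nM, Ub-CHOP2 and substrate 25nM each, 30min compound preincubation then 60min RT; data normalized to NEM, curves fitted.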
# PKM2 activator = qHTS Assay for Activators of Human Muscle isoform 2 Pyruvate Kinase; AID 1631, 2009; Potency, µM (highest dose often 57.5 µM), for the others: at the top dose activation, most hits filed as activators; purified PKM2, Kinase-Glo ATP luminescence, activation; response scale: 0% is enzyme alone, no compound; Pyruvate kinase PKM (Homo sapiens), P14618; actives 0.34% (n = 260,000); further: potency means the concentration at half of the fitted maximal effect; on the % scale 0 is the no-effect control and ±100 the full control effect; nearly all actives have a fitted effect of over 55% in size
# Target sequence (P14618 whole entry, looked up, canonical isoform): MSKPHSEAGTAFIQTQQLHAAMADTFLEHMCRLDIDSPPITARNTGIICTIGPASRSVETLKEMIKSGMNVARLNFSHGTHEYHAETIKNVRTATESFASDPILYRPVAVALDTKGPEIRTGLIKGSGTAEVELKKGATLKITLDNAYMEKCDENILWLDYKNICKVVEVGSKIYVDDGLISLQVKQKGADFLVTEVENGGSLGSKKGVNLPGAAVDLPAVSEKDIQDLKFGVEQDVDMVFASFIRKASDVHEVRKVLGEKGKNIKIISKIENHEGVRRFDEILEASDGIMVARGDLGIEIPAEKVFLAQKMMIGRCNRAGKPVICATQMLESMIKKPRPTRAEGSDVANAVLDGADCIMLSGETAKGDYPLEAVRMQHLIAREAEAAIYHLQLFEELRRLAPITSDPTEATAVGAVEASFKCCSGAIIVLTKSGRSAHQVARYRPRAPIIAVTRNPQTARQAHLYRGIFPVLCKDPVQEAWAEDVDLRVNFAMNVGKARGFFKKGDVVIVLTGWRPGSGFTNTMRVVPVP
#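 Purified hPK-M2 (>95% pure) converted ADP (0.1 mM final) to ATP with 0.5 mM PEP in 50 mM imidazole pH7.2, KCl, MgCl2, Tween 20, BSA; 1 h at room temperature. ATP detected by Kinase-Glo luminescence.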
# HeLa viability = Secondary assay for Activators of Human Pyruvate Kinase M2 isoform - Cell Titer Glo cytotoxicity assay; shares compounds with PKM2 activator; HeLa viability, CellTiter-Glo ATP luminescence, 24 h; activity change, negative = cytotoxicity, % at 57.5 µM; 230 tested, under 10 active; further: % of control where 0% means no effect
# ClpP validation = qHTS Assay for Activators of ClpP: Hit Validation of Inhibitors. AID 743245, 2014. shares compounds with ClpP mod. purified B. subtilis ClpP, FRET-FV substrate cleavage, 20 min. Potency, µM (titrated, usually from 57.5 µM), for the others: top-dose activity change, negative = inhibition, usual class: inhibitors. actives 40% (n = 470); further: potency means the concentration at half of the fitted maximal effect; on the % scale 0 is the no-effect control and ±100 the full control effect; nearly all actives have a fitted effect of over 70% in size
# Numbers without * were called inactive; u = inconclusive; x = not tested or not shown. Unless noted, the call rests on the fitted dose curve; in most records, active means well fitted curve in the direction sought with a large enough effect; inconclusive means small, poorly fitted or top-dose-only effect, or another doubt; inactive means no such curve, though single readings can be large; an effect the other way counts as inactive or inconclusive.
SMILES,IL2 activator,Integrin act MD,ClpP mod,Pin1 inh,USP2a inh,PKM2 activator,HeLa viability,others
Cc1ccc(-c2cc3ccccc3nc2N2CCOCC2)cc1,2,-10%,x,u,2%,-3%,x,
CC(=O)N(c1ccccc1)C1SC(=O)N(c2ccccc2)C1=O (stereo unspecified),0,13%,22%,-2%,-1%,0.56µM*,0,
COc1ccccc1C1CC(c2ccco2)=NN1c1ccccc1 (stereo unspecified),-4,-17%,3.5µM*,30%,2%,10%,x,ClpP validation=27µM*
O=C(Nc1cccc(-c2cn3ccccc3n2)c1)c1cc2ccccc2oc1=O,0,-56%,37%,u,-2%,0%,x,ClpP validation=14%
O=S(=O)(NCCCCCNS(=O)(=O)c1ccccc1)c1ccccc1,-1,19%,-1%,-5%,0%,1.4µM*,-8,
CCOC(=O)c1c(-c2ccccc2)csc1NC(=O)CSc1nnnn1C,3,0%,-2%,15%,-21%,3.5µM*,u,
CC(=O)c1c(C)[nH]c(C(=O)NCc2ccccc2Cl)c1C,-2,-3%,-4%,16%,-2%,7.9µM*,-3,
Cc1ccc(NS(=O)(=O)c2ccc3c(c2)CCC(=O)N3)cc1C,0,-38%,x,-10%,-1%,0.79µM*,u,
CCCCCCCCCC[n+]1cccc2cc(Cl)ccc21,x,x,-3%,x,x,x,x,
O=S(=O)(NC1CCN(S(=O)(=O)c2ccc3c(c2)OCCO3)C1)c1c(F)cccc1F (stereo unspecified),-3,x,x,-9%,-1%,x,2,
O=S(=O)(c1ccc2c(c1)OCCO2)N1CCN(S(=O)(=O)c2c(F)ccc(O)c2F)CC1,x,x,x,27%,x,x,-6,
COc1ccc(-c2cc(C(=O)N3CCC3)c3ccccc3n2)cc1OC,-3,-20%,3.2µM*,8%,0%,x,x,ClpP validation=-2%
CCCn1c(N)c(C(=O)CSc2nc(C)cs2)c(=O)[nH]c1=O,0,17%,-1%,4%,3%,u,x,
O=S(=O)(c1ccc2c(c1)OCCO2)N1CCN(c2nc3ccccc3s2)CC1,-1,-9%,-3%,15%,-1%,4µM*,-9,
COc1ccccc1C(C)NCC(=O)c1c(C)[nH]c2ccccc12 (stereo unspecified),x,x,-2%,x,x,x,x,
COc1ccc(S(=O)(=O)N2CCN(S(=O)(=O)c3ccc4c(c3)OCCO4)CC2)cc1,0,5%,1%,-13%,0%,0.22µM*,u,
CN(C(=O)COC(=O)c1ccccc1OCC(=O)Nc1ccc(Br)cc1)c1ccccc1,x,x,-6%,x,x,x,x,
O=c1oc2ccccc2cc1-c1nc(-c2cccc(Cl)c2)cs1,x,x,4.5µM*,u,x,x,x,ClpP validation=u
O=S(=O)(c1ccc2c(c1)OCCO2)N1CCN(S(=O)(=O)c2ccccc2F)CC1,x,x,x,-5%,x,x,-6,
O=C(Nc1c(Cl)cc([N+](=O)[O-])cc1Cl)c1cc(Cl)ccc1O,x,x,9%,3%,x,x,x,
CCc1c(C(=O)NCc2ccccc2Cl)[nH]c(C)c1C(C)=O,0,-10%,1%,-1%,1%,2%,x,
O=S(=O)(c1ccc2c(c1)OCCO2)N1CCN(S(=O)(=O)c2ccccn2)CC1,0,x,x,11%,1%,x,-12,
Cc1cc2nc(-c3ccc(SCc4ccccn4)nc3)[nH]c2cc1C,-4,-5%,x,53%,2%,x,x,
NS(=O)(=O)c1ccc2c(c1)oc(=O)c1cc(S(N)(=O)=O)ccc12,-1,-15%,x,-4%,1%,0.35µM*,-19,
Cc1ccccc1N=C1Nc2ccc(Cl)cc2N[C@]12C[C@H]1CCCC(=O)N3CC[C@@H](C2)[C@@H]13,x,x,-1%,x,x,x,x,
SMILES,IL2 activator,Integrin act MD,ClpP mod,Pin1 inh,USP2a inh,PKM2 activator,HeLa viability,others
CCN1CCCC1Cn1cnc2c([nH]c3ccc(Cl)cc32)c1=O (stereo unspecified),-2,-42%,-23%,-4%,0%,0%,x,
COC(=O)c1cccc(Cn2cc([N+](=O)[O-])cn2)c1,x,x,x,x,8%,10%,x,
Cc1ccc(S(=O)(=O)N2CCN(c3ccc([N+](=O)[O-])c(Sc4nncn4C)c3)CC2)cc1,-1,21%,1%,4%,5%,0.2µM*,1,
CC(O)c1cc2c(s1)c1cnn(Cc3ccccc3F)c(=O)c1n2C (stereo unspecified),0,x,x,2%,0%,x,-11,
Cc1cc(C)c2c3c(c(-c4ccccc4)n2n1)c(=O)n(C)c(=O)n3C,-1,-3%,x,-14%,x,x,x,
O=c1c2ccccc2nc2n1CCCCN2,-1,15%,4µM*,5%,2%,2%,x,ClpP validation=24µM*
Cc1cc(=O)n2c3ccccc3n(CC(O)CN3CCOCC3)c2c1C#N (stereo unspecified),-1,u,x,3%,2%,-3%,x,
O=c1[nH]c(Cn2nnc(-c3ccccc3)n2)nc2scc(-c3ccccc3)c12,-2,-2%,-5%,31%,-1%,14µM*,-20,
O=[S+]([O-])(c1ccc2c(c1)OCCO2)N1CCN([S+](=O)([O-])c2ccc(F)cc2Br)CC1,x,x,x,-1%,x,x,x,
COC(=O)c1[nH]c2ccc(Cl)cc2c1NC(=O)CN1CCC(C(N)=O)CC1,1,-25%,-22%,-6%,0%,4%,x,
COc1ccccc1NC(=O)c1sc2nc(N3CCOCC3)c3c(c2c1N)CCCC3,0,8%,8.9µM*,3%,1%,7%,x,ClpP validation=u
CCn1c(SCC(=O)Nc2cccc(O)c2)nc2c1c(=O)n(C)c(=O)n2C,0,15%,x,0%,2%,1.1µM*,-5,
